This is part of a sample that, as a whole, favours compounds with a hit. Of some 79,000 tested, about 15% had one in any assay. The source made the active and inactive calls. No stated cut-off is given here; in the data, active means growth inhibition above about 70%; inactive means the rest.
experiment: NCI Yeast Anticancer Drug Screen. Data for the bub3 strain (AID 167); settings: S. cerevisiae bub3 mutant strain, at 50.0 µM, stronger effect = higher value
Outline: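 In this screen, a yeast mutant lacking normal mitotic checkpoint function is challenged with compound. Relative growth versus vehicle gives the inhibition value.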

Structure (SMILES)	growth inhibition
Cc1ccc(NC(=O)/C=C/c2ccccc2)cc1Cl	27.4% (inactive)
COC(CCCl)c1ccc(C)cc1 (stereo not given)	-29.9% (inactive)
CC1CCCN2C(=O)CN(Cc3ccccc3)CC(=O)N12 (stereo not given)	3.1% (inactive)
Cn1c(COc2ccc(/C=N\N3CCN(/N=C\c4ccc(OCc5c[n+]6ccccc6n5C)cc4)CC3)cc2)c[n+]2ccccc12	-5.95% (inactive)
CC(=O)N1Cc2c(N)ncnc2C1C (stereo not given)	-0.25% (inactive)
C(#CCN1CCOCC1)CCCN1CCOCC1	-15.2% (inactive)
COC(=O)c1nc(=S)[nH]c(C(=O)OC)c1C(=O)c1ccc(OC)cc1	-30.4% (inactive)
CC1OS(=O)OC1C (stereo not given)	-8.45% (inactive)
O=C(NCCCl)c1ccc(F)cc1	-6.95% (inactive)
CC(C)N(C(=O)C12CC3CC(CC(C3)C1)C2)C(C)C	20.9% (inactive)
O=S(=O)(O)CCCC1S(=O)(=O)OCCOS1(=O)=O	-1.3% (inactive)
C[N+]([O-])(C/C=C/c1ccccc1)c1ccccc1 (stereo not given)	-29.1% (inactive)
CN(C)c1ccc(/C=C(\C#N)c2cccc(Br)c2)cc1	12.1% (inactive)
CC(C)CC(Br)C(=O)NCC(=O)NCC(=O)O (stereo not given)	2.85% (inactive)
CC(C)(C)c1cc2c3c(c1)C(C(F)(F)F)(C(F)(F)F)OS3(=O)(O)OC2(C(F)(F)F)C(F)(F)F	4.2% (inactive)
CC(C)(C)OC(=O)C1C(=O)CC(c2ccccc2)C1c1ccccc1 (stereo not given)	-5.7% (inactive)
COc1ccc(OC)c(NC(=O)Nc2ccc(I)cc2)c1	52.9% (inactive)
CC(=O)c1ccc(N=NN(C)C)cc1	-21.9% (inactive)
COC1=c2\cccc\c2=c2/cccc/c2=c2\cccc\c2=N\1	13.4% (inactive)
CCc1c(C(=O)OC)c(C(=O)OC)c(-c2ccc(C)cc2)n1CCn1c(CC)c(C(=O)OC)c(C(=O)OC)c1-c1ccc(C)cc1	-3.15% (inactive)

Structure (SMILES)	growth inhibition
COC(=O)c1ccccc1N=NNc1ccc(C(F)(F)F)c([N+](=O)[O-])c1	9.95% (inactive)
Nc1ncnc2c1nnn2CC(O)CO (stereo not given)	-2.9% (inactive)
CC1CCOC(/C=C/c2ccccc2)O1 (stereo not given)	40.8% (inactive)
c1ccc(CC[n+]2ccncc2)cc1	7.15% (inactive)
CN(C)c1ccc(Cc2ccc(N(C)C)cc2[N+](=O)[O-])c([N+](=O)[O-])c1	15.3% (inactive)
CC12CCC(=O)C=C1CCC1C2C(=O)CC2(C)C1CCC2(O)C(=O)Cn1cc(F)c(=O)[nH]c1=O (stereo not given)	-1.25% (inactive)
Cc1cc(C)c(S(=O)(=O)O)cc1N	-0.05% (inactive)
COc1ccc(OC)c2c(Nc3ccc(S(=O)(=O)O)c4cc(S(=O)(=O)O)cc(S(=O)(=O)O)c34)cc(C)nc12	6.8% (inactive)
CCOC(=O)C1(C(=O)OCC)CCC(C(OC)OC)C(CC(=O)OC)C1 (stereo not given)	26.4% (inactive)
N=C(N)SCCC(=O)CCSC(=N)N	15.6% (inactive)
C[N+]1(C)CCC(C(=O)c2ccccc2)CC1	17% (inactive)
CN(C(=O)/C=C/c1ccccc1)c1ccccc1	43.3% (inactive)
C=CS(=O)(=O)CCOc1ccc(Cl)cc1Cl	98.4% (active)
CC1CCCC2(C)CCC(=O)C=C12 (stereo not given)	-1.95% (inactive)
O=C1c2ccccc2CN1c1ccccc1	-7.5% (inactive)
COC(=O)c1nsc(OC)c1Cl	23.6% (inactive)
CCN(CC)CCOC(=O)c1ccc(N=C/C=C/C(C#N)=C/NOC)cc1	9.9% (inactive)
CCOc1ccc2nc(NC(=O)/C(CC(=O)CC(C3=C(O)c4ccccc4CC3=O)c3ccccc3)=N\O)sc2c1 (stereo not given)	-0.25% (inactive)
Cc1csc2nc(-c3ccco3)nn12	-13.3% (inactive)
Cc1ccc2snc(C(=O)O)c2c1[N+](=O)[O-]	-13.6% (inactive)

experiment: NCI Yeast Anticancer Drug Screen. Data for the mlh1 rad18 strain (AID 175); settings: S. cerevisiae mlh1 rad18 strain growth inhibition; at 50.0 µM; stronger effect = higher value
Outline: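 Steps: expose repair-defective yeast to compound; measure growth; express inhibition against vehicle-treated controls.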

Structure (SMILES)	growth inhibition
Cc1ccc(NC(=O)/C=C/c2ccccc2)cc1Cl	16.1% (inactive)
COC(CCCl)c1ccc(C)cc1 (stereo not given)	1.8% (inactive)
CC1CCCN2C(=O)CN(Cc3ccccc3)CC(=O)N12 (stereo not given)	-4.45% (inactive)
Cn1c(COc2ccc(/C=N\N3CCN(/N=C\c4ccc(OCc5c[n+]6ccccc6n5C)cc4)CC3)cc2)c[n+]2ccccc12	44% (inactive)
CC(=O)N1Cc2c(N)ncnc2C1C (stereo not given)	-12.2% (inactive)
C(#CCN1CCOCC1)CCCN1CCOCC1	10.2% (inactive)
COC(=O)c1nc(=S)[nH]c(C(=O)OC)c1C(=O)c1ccc(OC)cc1	1.2% (inactive)
CC1OS(=O)OC1C (stereo not given)	-0.4% (inactive)
O=C(NCCCl)c1ccc(F)cc1	-44.7% (inactive)
CC(C)N(C(=O)C12CC3CC(CC(C3)C1)C2)C(C)C	6.15% (inactive)
O=S(=O)(O)CCCC1S(=O)(=O)OCCOS1(=O)=O	-25.8% (inactive)
C[N+]([O-])(C/C=C/c1ccccc1)c1ccccc1 (stereo not given)	-2.7% (inactive)
CN(C)c1ccc(/C=C(\C#N)c2cccc(Br)c2)cc1	-0.05% (inactive)
CC(C)CC(Br)C(=O)NCC(=O)NCC(=O)O (stereo not given)	-8.95% (inactive)
CC(C)(C)c1cc2c3c(c1)C(C(F)(F)F)(C(F)(F)F)OS3(=O)(O)OC2(C(F)(F)F)C(F)(F)F	39% (inactive)
CC(C)(C)OC(=O)C1C(=O)CC(c2ccccc2)C1c1ccccc1 (stereo not given)	-1.9% (inactive)
COc1ccc(OC)c(NC(=O)Nc2ccc(I)cc2)c1	56% (inactive)
CC(=O)c1ccc(N=NN(C)C)cc1	-15.6% (inactive)
COC1=c2\cccc\c2=c2/cccc/c2=c2\cccc\c2=N\1	17.5% (inactive)
CCc1c(C(=O)OC)c(C(=O)OC)c(-c2ccc(C)cc2)n1CCn1c(CC)c(C(=O)OC)c(C(=O)OC)c1-c1ccc(C)cc1	17.9% (inactive)

Structure (SMILES)	growth inhibition
COC(=O)c1ccccc1N=NNc1ccc(C(F)(F)F)c([N+](=O)[O-])c1	-11.7% (inactive)
Nc1ncnc2c1nnn2CC(O)CO (stereo not given)	5.2% (inactive)
CC1CCOC(/C=C/c2ccccc2)O1 (stereo not given)	-1.75% (inactive)
c1ccc(CC[n+]2ccncc2)cc1	-17.3% (inactive)
CN(C)c1ccc(Cc2ccc(N(C)C)cc2[N+](=O)[O-])c([N+](=O)[O-])c1	-1.35% (inactive)
CC12CCC(=O)C=C1CCC1C2C(=O)CC2(C)C1CCC2(O)C(=O)Cn1cc(F)c(=O)[nH]c1=O (stereo not given)	6.5% (inactive)
Cc1cc(C)c(S(=O)(=O)O)cc1N	-26.1% (inactive)
COc1ccc(OC)c2c(Nc3ccc(S(=O)(=O)O)c4cc(S(=O)(=O)O)cc(S(=O)(=O)O)c34)cc(C)nc12	10.9% (inactive)
CCOC(=O)C1(C(=O)OCC)CCC(C(OC)OC)C(CC(=O)OC)C1 (stereo not given)	16.4% (inactive)
N=C(N)SCCC(=O)CCSC(=N)N	-2.75% (inactive)
C[N+]1(C)CCC(C(=O)c2ccccc2)CC1	16.4% (inactive)
CN(C(=O)/C=C/c1ccccc1)c1ccccc1	32.4% (inactive)
C=CS(=O)(=O)CCOc1ccc(Cl)cc1Cl	98.9% (active)
CC1CCCC2(C)CCC(=O)C=C12 (stereo not given)	-20.5% (inactive)
O=C1c2ccccc2CN1c1ccccc1	-2.7% (inactive)
COC(=O)c1nsc(OC)c1Cl	50.4% (inactive)
CCN(CC)CCOC(=O)c1ccc(N=C/C=C/C(C#N)=C/NOC)cc1	30.9% (inactive)
CCOc1ccc2nc(NC(=O)/C(CC(=O)CC(C3=C(O)c4ccccc4CC3=O)c3ccccc3)=N\O)sc2c1 (stereo not given)	-20.1% (inactive)
Cc1csc2nc(-c3ccco3)nn12	4.35% (inactive)
Cc1ccc2snc(C(=O)O)c2c1[N+](=O)[O-]	8.6% (inactive)

Reference: PubChem BioAssay (NCI)
